Results as given in PubChem BioAssay AID1159580 (chemical genetic matrix, 2015).
Values joined by “and” are separate entries in the source; they are usually repeats but may differ in a detail not shown here. Equal values may be shown once. Among all 5,500 compounds or so, about 2,000 (36%) were called active. About 18% were inconclusive and are not listed. Cut-off read from the data, not from the text of the source: active = normalized growth mostly below about 0.91 (no sharp cut-off); inconclusive = no clear call, values can overlap the other calls; inactive = mostly above about 0.92. The list shows a part of the results.

Assay: chemical genetic growth profiling, strain panel (AID 1159580);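 note: tested at 20 µM; growth read once vehicle control cultures reached saturation at 30 °C; 1 = growth at the plate median or of vehicle wells; lower values mean less growth of the strain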
Conditions: S. cerevisiae deletion strains, growth OD

Measured: normalized growth

C[C@H]1O[C@@H](O[C@H]2[C@@H](O)C[C@H](O[C@H]3[C@@H](O)C[C@H](O[C@H]4CC[C@]5(C)C6CC[C@]7(C)[C@@H](C8=CC(=O)OC8)CC[C@]7(O)C6CC[C@@H]5C4)O[C@@H]3C)O[C@@H]2C)C[C@H](O)[C@@H]1O (some centres not stated)
active: locus YGL253W, strain hxk2, hits give low values 0.761
inactive: locus YAL021C, strain ccr4, hits give low values 0.984 | locus YAL026C, strain drs2, hits give low values 0.965 | locus YAL030W, strain snc1, hits give low values 0.964 | locus YBL061C, strain skt5, hits give low values 0.975 | locus YBR009C, strain hhf1, hits give low values 0.968 | locus YBR021W, strain FUR4, hits give low values 0.968 | locus YBR023C, strain chs3, hits give low values 0.957 | locus YBR171W, strain sec66, hits give low values 0.98 | locus YBR229C, strain ROT2, hits give low values 0.982 | locus YBR231C, strain swc5, hits give low values 0.979 | locus YBR279W, strain paf1, hits give low values 0.967 | locus YCL011C, strain gbp2, hits give low values 0.951 | locus YCL016C, strain dcc1, hits give low values 0.921 | locus YCL029C, strain bik1, hits give low values 0.976 | locus YCL061C, strain MRC1, hits give low values 1.01 | locus YCL069W, strain vba3, hits give low values 0.969 | locus YCR088W, strain abp1, hits give low values 0.99 | locus YDL005C, strain med2, hits give low values 1.01 | locus YDL035C, strain GPR1, hits give low values 1.03 | locus YDL040C, strain nat1, hits give low values 0.975 | locus YDL074C, strain BRE1, hits give low values 0.982 | locus YDL101C, strain DUN1, hits give low values 0.987 | locus YDL134C, strain PPH21, hits give low values 1.02 | locus YDL185W, strain tfp1, hits give low values 1 | locus YDL192W, strain arf1, hits give low values 1 | locus YDR001C, strain nth1, hits give low values 0.968 | locus YDR069C, strain doa4, hits give low values 1.02 | locus YDR101C, strain arx1, hits give low values 1.01 | locus YDR137W, strain rgp1, hits give low values 0.976 | locus YDR159W, strain sac3, hits give low values 0.948 | locus YDR162C, strain NBP2, hits give low values 1.01 | locus YDR195W, strain ref2 1.03 | locus YDR297W, strain sur2, hits give low values 0.986 | locus YDR318W, strain mcm21, hits give low values 0.989 | locus YDR334W, strain swr1, hits give low values 0.983 | locus YDR335W, strain msn5, hits give low values 0.984 | locus YDR388W, hits give low values 0.986 | locus YDR392W, strain spt3, hits give low values 0.931 | locus YDR502C, strain sam2, hits give low values 0.993 | locus YEL003W, strain gim4, hits give low values 0.989 | locus YEL037C, strain rad23, hits give low values 0.976 | locus YEL061C, strain CIN8 (second series), hits give low values 0.971 | locus YEL061C, strain CIN8, hits give low values 0.999 | locus YER015W, strain faa2, hits give low values 0.977 | locus YER016W, strain bim1, hits give low values 0.98 | locus YER110C, hits give low values 0.989 | locus YER111C, strain swi4, hits give low values 0.969 | locus YER155C, strain BEM2 (second series), hits give low values 1.03 | locus YER155C, strain BEM2, hits give low values 0.988 | locus YER167W, strain BCK2, hits give low values 1 | locus YFR010W, strain ubp6, hits give low values 1 | locus YGL078C, strain dbp3, hits give low values 0.983 | locus YGL086W, strain mad1, hits give low values 1.02 | locus YGL167C, strain pmr1, hits give low values 1 | locus YGL173C, strain kem1, hits give low values 0.972 | locus YGL227W, strain vid30, hits give low values 0.989 | locus YGL240W, strain doc1, hits give low values 1.05 | locus YGL248W, strain PDE1, hits give low values 0.959 | locus YGR135W, strain pre9, hits give low values 0.965 | locus YGR252W, strain gcn5, hits give low values 0.967 | locus YHR013C, strain ard1, hits give low values 0.984 | locus YHR027C, strain rpn1, hits give low values 0.996 | locus YHR030C, strain SLT2, hits give low values 1 and 1.02 | locus YHR079C, strain IRE1 (second series), hits give low values 0.982 | locus YHR079C, strain IRE1, hits give low values 1.03 | locus YHR094C, strain hxt1, hits give low values 0.978 | locus YHR129C, strain ARP1, hits give low values 1 | locus YHR142W, strain chs7, hits give low values 0.926 | locus YHR200W, strain rpn10, hits give low values 0.999 | locus YIL066C, strain RNR3, hits give low values 0.993 | locus YIL073C, strain SPO22, hits give low values 0.936 | locus YIL125W, strain kgd1, hits give low values 0.985 | locus YIR030C, strain dcg1, hits give low values 0.976 | locus YJL092W, strain hpr5, hits give low values 0.981 | locus YJL095W, strain BCK1 (second series), hits give low values 0.991 | locus YJL095W, strain BCK1, hits give low values 0.953 and 1.05 | locus YJL115W, strain asf1, hits give low values 0.965 | locus YJL129C, strain trk1, hits give low values 0.988 | locus YJL134W, strain LCB3, hits give low values 0.995 | locus YJL154C, strain vps35, hits give low values 0.979 | locus YJL164C, strain tpk1, hits give low values 0.962 | locus YJL166W, strain qcr8, hits give low values 1.03 | locus YJL168C, strain set2, hits give low values 0.981 | locus YJL187C, strain SWE1 (second series), hits give low values 0.974 | locus YJR043C, strain POL32, hits give low values 1.04 | locus YJR066W, strain TOR1, hits give low values 0.958 | locus YKL009W, strain mrt4, hits give low values 0.978 | locus YKL068W, hits give low values 0.989 | locus YKL085W, strain MDH1 (second series), hits give low values 0.963 | locus YKL085W, strain MDH1, hits give low values 0.963 | locus YKL160W, strain elf1, hits give low values 0.985 | locus YKR001C, strain vps1, hits give low values 0.976 | locus YKR026C, strain gcn3, hits give low values 0.977 | locus YKR091W, strain srl3, hits give low values 0.967 | locus YLL001W, strain dnm1, hits give low values 0.989 | locus YLL026W, hits give low values 0.977 | locus YLL041C, strain sdh2, hits give low values 0.981 | locus YLR027C, strain aat2, hits give low values 0.979 | locus YLR039C, strain RIC1, hits give low values 0.999 | locus YLR058C, strain SHM2, hits give low values 0.978 | locus YLR102C, strain apc9, hits give low values 0.979 | locus YLR113W, strain HOG1, hits give low values 1.03 | locus YLR221C, strain rsa3, hits give low values 0.954 | locus YLR258W, strain gsy2, hits give low values 0.96 | locus YLR262C, strain YPT6 (second series), hits give low values 0.997 | locus YLR262C, strain YPT6, hits give low values 0.992 | locus YLR268W, strain sec22, hits give low values 0.988 | locus YLR320W, strain mms22, hits give low values 0.928 | locus YLR330W, strain CHS5, hits give low values 1 | locus YLR342W, strain FKS1 (second series), hits give low values 1.04 | locus YLR342W, strain FKS1, hits give low values 1 | locus YLR357W, strain rsc2, hits give low values 1.07 | locus YLR370C, strain arc18, hits give low values 0.956 | locus YLR371W, strain rom2, hits give low values 0.98 | locus YLR384C, strain iki3, hits give low values 0.954 | locus YLR418C, strain cdc73, hits give low values 0.928 | locus YML016C, strain PPZ1, hits give low values 1 | locus YML032C, strain rad52, hits give low values 0.996 | locus YML120C, strain ndi1, hits give low values 0.992 | locus YML124C, strain tub3, hits give low values 0.975 | locus YMR058W, strain fet3, hits give low values 1 | locus YMR078C, strain ctf18, hits give low values 0.967 | locus YMR125W, strain sto1, hits give low values 0.997 | locus YMR129W, hits give low values 0.973 | locus YMR205C, strain PFK2, hits give low values 0.924 | locus YMR223W, strain ubp8, hits give low values 0.966 | locus YMR231W, strain pep5, hits give low values 0.992 | locus YMR307W, strain GAS1, hits give low values 1.1 | locus YNL067W, strain RPL9B, hits give low values 0.981 | locus YNL071W, strain lat1, hits give low values 0.979 | locus YNL153C, strain GIM3, hits give low values 0.983 | locus YNL183C, strain NPR1, hits give low values 0.984 | locus YNL209W, strain ssb2, hits give low values 0.977 | locus YNL233W, strain BNI4, hits give low values 0.977 | locus YNL248C, strain rpa49, hits give low values 0.979 | locus YNL250W, strain rad50, hits give low values 0.997 | locus YNL271C, strain bni1, hits give low values 0.973 | locus YNL298W, strain CLA4, hits give low values 0.984 | locus YNL307C, strain MCK1, hits give low values 0.978 | locus YNL322C, strain KRE1 (second series), hits give low values 0.972 | locus YNR049C, strain mso1, hits give low values 0.977 | locus YNR052C, strain pop2, hits give low values 0.999 | locus YOL006C, strain TOP1, hits give low values 0.896 | locus YOL012C, strain htz1 0.968 | locus YOL147C, strain pex11, hits give low values 0.984 | locus YOR001W, strain rrp6, hits give low values 1.03 | locus YOR061W, strain CKA2, hits give low values 0.994 | locus YOR069W, strain VPS5, hits give low values 0.994 | locus YOR070C, strain gyp1, hits give low values 0.968 | locus YOR080W, strain dia2, hits give low values 0.982 | locus YOR083W, strain WHI5, hits give low values 0.967 | locus YOR106W, strain vam3, hits give low values 1 | locus YOR136W, strain idh2, hits give low values 0.985 | locus YOR144C, strain elg1, hits give low values 0.985 | locus YOR184W, strain ser1, hits give low values 0.963 | locus YOR231W, strain MKK1, hits give low values 1.01 | locus YOR265W, strain rbl2, hits give low values 0.988 | locus YOR270C, strain vph1, hits give low values 0.89 | locus YOR290C, strain snf2, hits give low values 0.944 | locus YOR316C, strain cot1, hits give low values 0.977 | locus YPL051W, strain arl3, hits give low values 1.01 | locus YPL078C, strain atp4, hits give low values 1.02 | locus YPL106C, strain sse1, hits give low values 0.989 | locus YPL240C, strain hsp82, hits give low values 0.999 | locus YPL241C, strain CIN2, hits give low values 1 | locus YPL256C, strain CLN2, hits give low values 1.02 | locus YPR119W, strain clb2, hits give low values 0.981 | locus YPR141C, strain kar3, hits give low values 0.953 | locus YPR163C, strain tif3, hits give low values 0.981 | locus YPR167C, strain met16, hits give low values 0.989 | strain wtn01, hits give low values 1
